Test results taken from the supplement of paper PMC10723795.
± gives the standard deviation of the averaged measurements.

Each compound was assayed on CHON-002 (assay: nucleolar normality score relative to DMSO (fraction of DMSO control); RPE1 is a non-cancer human cell line; higher = more normal nucleoli (less nucleolar stress)).
Experimental: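 Selected screen hits were validated in hTERT lines (BJ5TA, CHON-002, RPE1) and cancer lines (DLD1, HCT116). Cells were immunostained for nucleolin and UBF and the nucleolar normality score was measured per field of view, with 4 fields per drug. Scores are normalized to each cell line's own DMSO control. Dose and time are not stated for this panel.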

Compound | nucleolar normality score
CC(C)n1nc(-c2ccc3oc(N)nc3c2)c2c(N)ncnc21 [Sapanisertib] | 0.4 ± 0.023
Cc1nc(-c2cn3c(n2)-c2ccc(-c4cnn(C(C)(C)C(N)=O)c4)cc2OCC3)n(C(C)C)n1 [Taselisib] | 0.444 ± 0.044
COC[C@H](NC(=O)c1cnc(C)s1)C(=O)N[C@@H](COC)C(=O)N[C@@H](Cc1ccccc1)C(=O)[C@@]1(C)CO1 [Oprozomib] | 0.548 ± 0.036
COc1cccc2c1C(=O)c1c(O)c3c(c(O)c1C2=O)C[C@@](O)(C(=O)CO)C[C@@H]3O[C@H]1C[C@H](N)[C@H](O)[C@H](C)O1 [Doxorubicin] | 0.182 ± 0.039
CC(C)C[C@H](NC(=O)[C@H](CCc1ccccc1)NC(=O)CN1CCOCC1)C(=O)N[C@@H](Cc1ccccc1)C(=O)N[C@@H](CC(C)C)C(=O)[C@@]1(C)CO1 [Carfilzomib] | 0.453 ± 0.025
Cc1cnc(CNC(=O)c2c(=O)c3ccc(N4CCCN(C)CC4)nc3n3c2sc2ccccc23)cn1 | 0.487 ± 0.11
CCc1cnn2c(NCc3ccc[n+]([O-])c3)cc(N3CCCC[C@H]3CCO)nc12 [Dinaciclib] | 0.201 ± 0.018
CN(C)CCNC(=O)c1cccn2c(=O)c3cc4ccccc4cc3nc12 | 0.0829 ± 0.03
CC(C)c1cc(C(=O)N2Cc3ccc(CN4CCN(C)CC4)cc3C2)c(O)cc1O [Onalespib] | 0.383 ± 0.023
C=CCNC1=C2C[C@@H](C)C[C@H](OC)[C@H](O)[C@@H](C)/C=C(\C)[C@H](OC(N)=O)[C@@H](OC)/C=C\C=C(/C)C(=O)NC(=CC1=O)C2=O | 0.408 ± 0.035
CN1CC[C@H](c2c(O)cc(O)c3c(=O)cc(-c4ccccc4Cl)oc23)[C@H](O)C1 [Flavopiridol] | 0.181 ± 0.013
CC(C)c1c2cc(-c3ccnc(NC4CCC(NC5CCOCC5)CC4)n3)ccc2nn1C (configuration not stated) | 0.281 ± 0.015
